NS1 inh = inhibitors of influenza NS1 protein function | Potency, µM (titrated, usually from 46.1 µM), without a hit: at the highest dose activity, positive = more growth | 270,000 compounds, 0.4% hits | AID 2326; calls by dose curve; note: potency is the fitted concentration of half-maximal effect; actives are rising curves; nearly all actives have a fitted effect of over 50% in size
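Recovery from NS1-induced slow growth read by OD600 in budding yeast switched to galactose assay medium (pH 6.0, -URA) at 1:100 dilution. Compound 23 nl per well; the matching strain lacking NS1 serves as control.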
Shiga inhibitor = blocks Shiga toxin action in Vero cells. Vero cells, Shiga toxin protein synthesis inhibition reporter. inhibition, % at 38.7 µM. 290,000 compounds, 9.2% hits. AID 2315; in the data active = inhibition mostly above about 28%, no sharp cut-off; inactive = mostly below about 43%; note: 0% is about no effect
Pf growth 48h = P. falciparum growth inhibition at 48 hours (one generation); P. falciparum luciferase growth in erythrocytes, 48 h; Potency, µM (titrated, usually from 28.7 µM), for the others: at the top dose activity change, negative = inhibition, hits mostly inhibitors; 310,000 compounds, 5.9% hits; AID 504832; note: potency is the fitted concentration of half-maximal effect; % is set by controls: 0 for no effect and ±100 for the full control effect
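First compound was added to culture medium, then infected red cells at 0.1% parasitemia and 2% hematocrit (final). After incubation at 37 C under 5% CO2, luciferase detection reagent was dispensed and light output recorded.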
Pf growth 96h = P. falciparum growth inhibition at 96 hours; P. falciparum luciferase reporter growth, 96 h; Potency, µM (series often up to 28.7 µM), for inactives: at the top dose activity change, negative = inhibition, hits mostly inhibitors; 320,000 compounds, 6.9% hits; AID 504834; note: potency is the fitted concentration of half-maximal effect; % is set by controls: 0 for no effect and ±100 for the full control effect
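Two parasite generations (96 h, 37 C, 5% CO2) of compound exposure in infected erythrocytes (0.05% parasitemia, 2% hematocrit). Luciferase-reporter P. falciparum; decreased luminescence indicates inhibited growth, aimed at apicoplast-acting delayed death.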
Cycloheximide cs = affects cycloheximide protein synthesis inhibition readout, counter-screen | cell reporter, cycloheximide protein synthesis inhibition counterscreen | max response, % | 300,000 compounds, 12% hits; in the data active = max response mostly above about 13%, no sharp cut-off; inactive = mostly below about 14%; note: read at 38.3 µM for the half of the compounds with a filed dose; 0% is about no effect
An asterisk follows results filed as active; i = inactive; ? = inconclusive; nt = no result shown; [ ] = another dose, or the depositor's remark. Shown are actives, neighbours in structure and some others; about 21% of the full set was active somewhere. Unless noted, calls come from the whole dose curve; as a rule, active = well fitted inhibition curve with a large enough effect; inconclusive = small, poorly fitted or top-dose-only effect, or another doubt; inactive = no such curve, though single readings can be large or run the other way.

SMILES	NS1 inh	Shiga inhibitor	Pf growth 48h	Pf growth 96h	Cycloheximide cs
c1ccc(N=P(N2CCOCC2)(N2CCOCC2)N2CCOCC2)cc1	1%	-7	9%	11%	-2
CCCc1cc(=O)oc2c3c(ccc12)OCN(Cc1ccc(OC)cc1)C3	nt	-4	nt	nt	-2
COC(=O)CNC(=O)COC(=O)/C=C/c1ccc(F)cc1	nt	-2	23%	-20%	-2
CC(C)Oc1cccc(OCCN2C(=O)c3ccccc3C2=O)c1	-4%	36*	9%	244%[5.75 µM]	27*
CCOc1ccc(C(=O)COC(=O)CC)cc1	2%	42*	-14%	?	23*
O=C(CSc1nc2ccccc2o1)Nc1nc2ccc(Br)cc2s1	10%	93	?	nt	22
COc1ccc(CCn2c(C)cc(C(=O)CN3C(=O)C(=O)N(C4CCCC4)C3=O)c2C)cc1OC	nt	nt	9.3µM*	?	nt
O=C(N/N=C/c1ccncc1)c1ccc(NS(=O)(=O)c2cccs2)cc1	nt	25	7%	32%[5.75 µM]	9
COc1ccccc1C(=O)N/C(=C\c1ccccc1)C(=O)NC(C)C(=O)O (centres undefined)	?	-13	21%	9.3µM*	-3
Cc1oc(S(=O)(=O)N2CCCCC2)cc1NC(=O)Nc1ccc(F)cc1	-1%	-2	?	5.9µM*	6
Oc1ccc2oc3c(c2c1/C=N/n1cnnc1)CCCC3	-2%	26	-7%	?	17
O=C(O)c1cc(S(=O)(=O)N2CCOCC2)c[nH]1	nt	nt	0%	61%	nt
O=C(Oc1ccc(/C=N/Nc2ccccc2)cc1)c1ccccc1	-64%	75*	?	-58%	22*
O=c1/c(=C\c2ccc3c(c2)OCO3)sc2n1CCCN=2	-38%	50*	150%	-28%	28*
CNC(=S)NCCCc1ccccc1	0%	16	-2%	5.2µM*	6
Cc1cc(F)ccc1S(=O)(=O)N1CCCOC1CNC(=O)C(=O)NCCc1c[nH]c2ccccc12 (centres undefined)	-6%	-9	?	9.3µM*	-4
COc1ccc(Nc2cc(C)nc3nc(C)nn23)cc1Cl	?	8	nt	3%	4
O=C(NC1CCCCCC1)c1cccs1	-44%	68*	?	-16%	38*
CCOC(=O)c1c(NC(=O)CSc2nnc(Cc3ccccc3)o2)sc(C)c1C	-18%	-9	?	?	-3
Cn1cnnc1SCC(=O)N1c2ccccc2-c2c(ssc2=S)C1(C)C	7%	-12	7%	nt	9
O=C(O)c1cccc(Nc2nc(N3CCOCC3)nc(N3CCOCC3)n2)c1	18%	-9	-13%	-5%	-3
COc1ccc2nc(SCc3nc(N)nc(Nc4ccccc4)n3)[nH]c2c1	2%	32	?	106%	16
CCOc1cc(N2CCOCC2)c(OCC)cc1NC(=O)Cc1ccc(OC)c(OC)c1	2%	26	9.3µM*	180%	2
Cc1cccc(NS(=O)(=O)c2csc(C(N)=O)c2)c1C	-1%	-9	?	7%	-2
Cn1c[n+](C)cc1-c1ccc(/C(N)=N/O)cc1	1%	9	?	4.7µM*	2
SMILES	NS1 inh	Shiga inhibitor	Pf growth 48h	Pf growth 96h	Cycloheximide cs
CCOC(=O)c1ccc(NC(=O)Nc2ncc(Cl)cc2Cl)cc1	-6%	22	4%	9%	17*
CCn1cc(C(=O)N[C@@H](C)C(=O)NCCCO)c(=O)c2cc3c(cc21)OCO3	4%	3	29%	6%	3
CC1(CCc2ccccc2)NC(=S)N(c2ccc(Cl)cc2)N1 (centres undefined)	-10%	59*	83%	49%	36*
CC(=O)N[C@@H](CC(C)C)C(=O)N[C@@H](CCCNC(=N)N)C(=O)N[C@@H](Cc1cnc[nH]1)C(=O)N[C@@H](Cc1ccc(O)cc1)C(=O)N[C@@H](CC(C)C)C(=O)N[C@@H](CC(N)=O)C(=O)N[C@@H](CC(C)C)C(=O)N[C@@H](CC(C)C)C(=O)N[C@H](C(=O)N[C@@H](CCCNC(=N)N)C(=O)N[C@@H](CCC(N)=O)C(=O)N[C@@H](CCCNC(=N)N)C(=O)N[C@@H](Cc1ccc(O)cc1)C(N)=O)[C@@H](C)O	nt	10	nt	nt	-3
Cc1ccc(C(=O)Nc2ccc3[nH]c(=O)[nH]c3c2)c(C)c1	nt	46	18%	43%	30
COc1cc(/C=C/c2ccc3c(Br)cc(Br)c(O)c3n2)ccc1O	-64%	-5	9.3µM*	3.7µM*	-2
O=C(NC1CCCCC1)C1CCCN1S(=O)(=O)c1ccc(F)cc1 (centres undefined)	5%	5	-6%	30%	-1
Cc1c(-c2cccc(Cl)c2)nc2ccccc2c1C(=O)OC/C(O)=C(\C#N)c1nc2ccccc2[nH]1	nt	31	-30%	10µM*	-1
COc1ccc(CC(C)CC(=O)Nc2ccc(OC)cc2)cc1 (centres undefined)	-8%	-7	-10%	17%	0
CCCCN1C(N)=NC[C@H]1Cc1ccc(O)cc1	2%	-1	9.3µM*	4.7µM*	5
CN(CCCC1CCCC1)C(=O)CCc1nnc(-c2ccccc2)o1	-9%	53*	2%	18%	32*
COCCN1CCN(C(=O)c2ccc3oc(CCCc4ccccc4)nc3c2)CC1	-11%	112*	48%	-13%	23*
CN(C)c1ccc(CNC(=O)c2cc(S(=O)(=O)N3CCCC3)cn2C)cc1	13%	26	-2%	?	1
Cn1c(CCC(=O)OCC(=O)NCc2ccc3c(c2)OCO3)nc(=O)c2ccccc21	nt	-4	11%	-16%	8
COc1ccc(S(=O)(=O)N2CCC(Nc3ccccc3Cl)CC2)cc1	12%	-6	19%	?	-1
COc1ccc(OC)c(C(=O)c2ccccc2)c1	-12%	-3	-3%	i	-2
O=C(CN1C(=O)S/C(=C/C=C/c2ccccc2)C1=O)Nc1ccc(C(=O)O)cc1	nt	37	58%	18%	10
O=C(O)c1cccc(Sc2cc(Cl)ccc2C(=O)O)c1	nt	nt	21%	?	nt
O=C(NC1=NCCS1)C12CC3CC(C1)CC(C(=O)NC1=NCCS1)(C3)C2	0%	-4	-17%	-9%	1
O=C(O)c1ccc(OCc2cn3ccccc3n2)cc1	1%	26*	60%	122%	29*
Cc1cc(O)c(C(=O)Nc2cccc(Cl)c2)c(=O)n1C	-2%	47*	-4%	?	33
O=C(NCCc1ccccc1)c1ccc2nccnc2c1	3%	17	17%	?	-3
CC(Cc1cccs1)NCc1ccccc1 (centres undefined)	nt	-6	367%	-6%	8
CCOC(=O)N1CCC(NC(=O)Cn2nc(-c3ccccc3)ccc2=O)CC1	-3%	-7	-6%	9.3µM*	-3
COc1ccccc1Nc1nc(-c2cccs2)cs1	-26%	77*	296%	371%	37*
Cc1nn(Cc2ccccc2)c(C)c1C=C1C(=O)NC(=O)NC1=O	13%	-6	0%	8.3µM*	-4
Cc1cccc(NC(=O)COn2nnc3ccc(S(C)(=O)=O)cc32)c1	nt	0	-10%	3%	11
O=C(CCC1CCCN(C(=O)c2ccc3c(c2)OCCO3)C1)NCc1ccccc1F (centres undefined)	-4%	77*	107%	?	48*
COc1ccc(Nc2cc(C)nc3nc(C)nn23)c(OC)c1	-2%	-8	-10%	68%	-3

Compound activity: PubChem BioAssay, National Center for Advancing Translational Sciences (NCATS)
